Laboratory results as given in PubChem BioAssay.
Activity calls are given as the source filed them.

assay: growth of efflux-deficient E. coli DRC39 – strain DRC39, OD650, 48 h, E. coli filamentation inducers, primary screen (AID 1179);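 also: screen aims at cell division blockers that make cells filament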; conditions: E. coli DRC39 delta-acrAB growth, higher = more signal, called active from +8 up or from −8 down

z-score, inactive:
COC(=O)Cn1c(C(=O)N2CCCC2)cc2c1C[C@H]1CN(C(=O)c3ccccc3)[C@@](Cc3ccccc3)(C(=O)OC)[C@@H]21 0.172
O=C1C[C@@](C(=O)NCCN2CCOCC2)(c2ccc([N+](=O)[O-])cc2)[C@@H](c2ccc(CO)cc2)N1C1CCCCC1 0.274
CC(=O)NCCCC[C@@H]1NC(=O)[C@H]2C[C@@H](C(=O)NCCCCCCN(C)C)[C@@H](c3cccc(OCCO)c3)N2C1=O -0.197
CC(C)(C)OC(=O)CC[C@]1(C(=O)N2CCCCC2)N=C(c2ccc(OCCCO)cc2)O[C@H]1c1ccccc1 0.837
CC(=O)NCCCC[C@@H]1NC(=O)[C@H]2C[C@@H](C(=O)NCCCCCCN(C)C)[C@@H](c3ccc(O)cc3)N2C1=O -1.53
O=C1C2C=CC(C(O)Cc3ccccc3)N(Nc3ccc([N+](=O)[O-])cc3)C2C(=O)N1c1ccccc1 (centres undefined) 0.0196
C=C(COC)C(=O)CC[C@H](OC(=O)c1ccccc1-c1ccccc1C(=O)O)c1cccc(OCCO)c1 -1.04
C=CC[C@@]1(C(=O)NCC(O)CO)N=C(c2ccc(OCCCO)cc2)O[C@@H]1c1ccccc1CN=[N+]=[N-] (some centres undefined) 1.52
O=C(CS)NCCCCCCNC(=O)[C@@H]1C[C@@H]2C(=O)N[C@@H](Cc3ccccc3)C(=O)N2[C@@H]1c1ccc(O)cc1 -0.889
C=CC[C@]1(C(=O)N2CCCCC2)N=C(c2ccc(OCCCO)cc2)O[C@H]1c1ccccc1N=[N+]=[N-] -0.58
COC(=O)[C@@]1(Cc2ccc(OC)cc2)[C@H]2c3cc(C(=O)N(C)C)n(Cc4ccc(C)c(F)c4F)c3C[C@H]2CN1C(=O)c1ccccc1 -0.373
[N-]=[N+]=NCc1ccccc1C[C@]1(C(=O)N2CCCCC2)N=C(c2ccc(OCCCO)cc2)O[C@H]1c1ccccc1CN=[N+]=[N-] -0.352
CC(C)[Si](OCC[C@H]1O[C@]2(C(=O)N(Cc3ccccc3)c3ccccc32)[C@@H](C)[C@@H]1[Si](C)(C)O)(C(C)C)C(C)C -0.837
C=CCC(OC(C)=O)[C@@H]1[C@@H](N(Cc2ccc(-c3cccc(C(F)(F)F)c3)o2)C(=O)Cc2ccc(F)cc2)c2cc(OCCCO)ccc2N1C(=O)c1ccc(-c2ccccc2)cc1 (some centres undefined) -0.143
C=C[C@H](OC)[C@@H](OC(=O)Nc1ccc(SC)cc1)c1ccc(O)c(F)c1 0.519
O=C1O[C@H](c2ccccc2)[C@H](c2ccccc2)N2[C@H]1[C@@H](C(=O)NC[C@H](O)c1ccccc1)[C@]1(C(=O)Nc3ccc(C#CC4(O)CCCCCC4)cc31)[C@H]2c1ccc(OCCO)cc1 0.855
CC(C)C[C@@H]1NC(=O)[C@H](CC(C)C)NC(=O)[C@@]23C(=O)N[C@@H](Cc4ccccc4)C2[C@H](C)[C@@]2(C)O[C@H]2C3/C=C/CC/C=C/CNC1=O (some centres undefined) -0.103
O=C1NC(=O)C2C1C=CC(C(O)C=Cc1ccc([N+](=O)[O-])cc1)N2Nc1ccccn1 (centres undefined) -0.466
NC(=O)NCC#Cc1ccc2c(c1)[C@]1(C(=O)N2)[C@H](C(N)=O)[C@H]2C(=O)O[C@H](c3ccccc3)[C@H](c3ccccc3)N2[C@@H]1c1ccccc1OCCO 0.0072
CCOC(=O)C[C@H]1[C@H](OC(=O)c2cc3ccccc3oc2=O)[C@@H](NC(=O)C2CCCCC2)c2cc(OCCCO)ccc2N1C(=O)c1ccc2ccccc2n1 0.0214
COc1cc2c(cc1OC)CN(C(=O)[C@H]1[C@@H]3C(=O)O[C@@H](c4ccccc4)[C@@H](c4ccccc4)N3[C@@H](c3ccc(O)cc3)[C@]13C(=O)Nc1ccc(C#CC4(O)CCCCCC4)cc13)CC2 -0.794
O=C1OCCC/C=C\[C@H]2OC34C=CCN(CCN5CCOCC5)C(=O)[C@H]3N(CCCCCO)C(=O)[C@@H]4C12 (some centres undefined) 0.0435
C[N+](C)(C)CCCCNC(=O)[C@H]1C[C@H]2C(=O)NCC(=O)N2[C@H]1c1cccc(OCCO)c1 -0.271
O=C1C[C@@](C(=O)NC2CC2)(c2ccc([N+](=O)[O-])cc2)[C@@H](c2ccc(CO)cc2I)N1CC12CC3CC(CC(C3)C1)C2 -0.869
